Vaccinia Venus = qHTS for Stage-Specific Inhibitors of Vaccinia Orthopoxvirus: Venus Reporter Primary qHTS; Vaccinia virus Venus reporter expression, fluorescence; Potency, µM (doses to about 36.5 µM), for inactives: at the highest dose activity change, negative = inhibition, usual class: inhibitors; actives 0.46% (n = 330,000); AID 720580, 2013; calls by dose curve; tested in A549 cells; further: potency means the concentration at half of the fitted maximal effect; nearly all actives have a fitted effect of over 30% in size
HCMV inh = qHTS Assay for inhibitors of the human cytomegalovirus (HCMV); HFF cells, HCMV-luciferase reporter, 72 h; stronger effect = lower value; actives 4.5% (n = 410,000); activity change, negative = inhibition, % at 57.5 µM; in the data active means activity change below about -60%; inconclusive means no clear call, values can overlap the other calls; inactive means above about -39%
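Two compound doses tested in HFFs infected with HCMV-luciferase, MOI 1 PFU/cell, 72 h at 37C. Lysate luminescence read with OneGlo; data normalized against buffer-only and 10uM Salinomycin inhibitor controls.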
HCV inhibitor = qHTS Assay for Inhibitors of Hepatitis C Virus (HCV). Huh7.5.1 HCVcc-Cre infection, luciferase reporter, 44 h. Potency, µM (titrated, usually from 41.8 µM), without a hit: top-dose activity change, negative = inhibition, usual class: inhibitors. actives 3.4% (n = 340,000); active means well fitted inhibition curve with a large enough effect; inconclusive means small, poorly fitted or top-dose-only effect, or another doubt; inactive means no such curve, though single readings can be large or run the other way; further: potency means the concentration at half of the fitted maximal effect
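Compounds are dispensed onto cells plated 4 h earlier at 1,000 per well, with HCVcc-Cre virus (about 0.5 moi) added next. Following 44 h of culture, luminescent signal is measured for 15 sec after 15 min with substrate at room temperature.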
FMDV inh = High Throughput Screening for Foot and Mouth Disease Virus Antivirals; FMDV antiviral cell-based qHTS; Potency, µM (titrated, usually from 57.9 µM), for the others: at the highest dose activity change, negative = inhibition, usual class: inhibitors; actives 1.2% (n = 410,000); AID 1159524, 2015; calls by dose curve; tested in HEK293T cells; further: read-out not given here; potency means the concentration at half of the fitted maximal effect; nearly all actives have a fitted effect of over 45% in size
VACV mCherry inh = qHTS for Stage-Specific Inhibitors of Vaccinia Orthopoxvirus: mCherry Reporter Primary qHTS | Vaccinia virus mCherry reporter infection, fluorescence | Potency, µM (highest dose often 36.5 µM), for the others: top-dose activity change, negative = inhibition, usual class: inhibitors | actives 0.63% (n = 310,000); calls by dose curve; tested in A549 cells; further: potency means the concentration at half of the fitted maximal effect; nearly all actives have a fitted effect of over 35% in size
Numbers without * were called inactive; i = inactive; ? = inconclusive; nt = no result given; [ ] = remark or other dose. Sampled rows, rich in hits. Any-hit rate of the full collection: about 7.3%. On the % scale 0 is the no-effect control and ±100 the full control effect.

SMILES	Vaccinia Venus	HCMV inh	HCV inhibitor	FMDV inh	VACV mCherry inh
O=C(Nc1cccc(Cl)c1)Nc1nc(-c2ccccc2)cs1	nt	?	-20%	?	nt
COC(=O)c1ccc(/C=C/c2c(-c3ccsc3)sc3ccccc23)cc1	-29%	-4	10µM*	-16%	-21%
FC(F)(F)c1ccc(/C=N/n2c(COc3ccccc3)n[nH]c2=S)cc1	-22%	-66*	1%	-15%	-9%
COC(=O)c1nnn(-c2cccc(Cl)c2)c1C(=O)OC	-12%	-8	5%	-4%	-2%
COc1ccc(NS(=O)(=O)c2cc([N+](=O)[O-])ccc2N/N=C/c2c(C)[nH]c3ccccc23)cc1	-3%	33	11µM*	21%	-14%
CC(=Cc1ccccc1)C(=O)c1ccccc1	-6%	-26	nt	-9%	i
CCOC(=O)c1cnc(N2CCN(c3ccc(C)cc3C)CC2)c2ccccc12	-5%[7.34 µM]	-8	nt	-3%	-6%[7.34 µM]
O=c1[nH]c2cc3c(cc2cc1C(c1nnnn1C1CCCC1)N1CCSCC1)OCCO3 (stereo unspecified)	0%	-79*	16%	6%	-12%
CCCCN(Cc1ccccc1)c1ncnc2nc[nH]c12	-21%	nt	-15%	-9%	-14%
O=C(Nc1ccc(-c2nc3cc(NC(=O)c4ccc(F)cc4)ccc3o2)cc1)c1ccc(F)cc1	-11%	-5	nt	7%	-10%
O=C(NC1CCCc2ccccc21)c1cccc(Br)c1 (stereo unspecified)	-26%	-78*	-2%	40%	-27%
Cc1cc(NC(=O)N2CCC(CN3CCCCCC3)CC2)ccc1Br	-12%	-17	nt	13%	-7%
Cc1noc(C)c1C(=O)N1CCC2(CCN(Cc3ccccc3)CC2)CC1	nt	nt	nt	-8%	nt
COc1ccc(N=Nc2nc(-c3ccccc3)c(-c3ccccc3)[nH]2)cc1	17%	33	?	-21%	8%
C(=N\N=C\c1ccccn1)/c1ccccn1	-9%	6	5%	21%	-26%
Cc1ccccc1NC(=O)CN1C(=O)NC2(CCCCCCC2)C1=O	-23%	-98*	24%	-11%	-3%
COC(=O)C1=C(c2ccc(-c3ccccc3)c(F)c2)C[C@@H]2CC[C@H]1N2C(=O)NCCOc1ccccc1	?	40	13µM*	?	-2%
CCOC(=O)C1=CCN(S(=O)(=O)c2cccc(Cl)c2)C1c1cccc(Br)c1 (stereo unspecified)	nt	-25	nt	nt	nt
Cc1cccc(NC(=O)Cn2c(=O)n(Cc3nc(-c4ccccc4)no3)c(=O)c3ccccc32)c1	-18%	?	nt	?	-27%
O=C(c1ccccc1Br)N(Cc1ccccc1)c1ccccc1	-8%	-62*	-20%	-30%	-18%
CCOC(=S)SCC(=O)Nc1nc(-c2ccccc2)cs1	-28%	-73*	-10%	-15%	-19%
COc1ccc2c(c1)c[n+](C)c1c3cc(OC)c(OC)cc3ccc21	-19%	-96*	nt	-20%	-16%
COc1ccc(C2CC3(CC(C)(C)NC(=S)N3)Oc3cc(O)cc(C)c32)cc1 (stereo unspecified)	-17%	46	?	-6%	i
COc1ccccc1-c1c(C)nn2c(N3CCC(C)CC3)cc(C)nc12	-2%	-28	10µM*	25µM*	-5%
O=[N+]([O-])c1ccc2c(c1)C=C/C2=C\c1ccc(C=S)cc1	-16%	nt	nt	nt	-24%
SMILES	Vaccinia Venus	HCMV inh	HCV inhibitor	FMDV inh	VACV mCherry inh
CCc1ccc(C(=O)NC(=S)Nc2ccc(N3CCOCC3)cc2)cc1	?	-89*	?	0%	?
Clc1ccc(/C=C/c2ccncc2)cc1Cl	?	nt	nt	nt	4.5µM*
CCn1cc2nc(SCc3cccc(C(F)(F)F)c3)n(Cc3ccc(OC)cc3)c(=O)c2n1	-18%	?	nt	?	?
CC1(C)Oc2ccc3ccc(=O)oc3c2/C(=C/NC2CCCCC2)C1=O	-21%	?	10µM*	0%	?
CSc1ccc(CCNC(=O)CN2C(=O)c3cccnc3Oc3ccc(Cl)cc32)cc1	-9%	?	nt	-27%	i
CCCCCCCCSc1nnc(/N=C/N(C)C)s1	-16%[7.34 µM]	6	-7%	-8%	-24%[7.34 µM]
COc1cccc(-c2nnc3sc(CN4CCCCC4)cn23)c1	-28%	23	nt	-23%	-4%
c1ccc(Oc2nc3ccccc3n3cccc23)cc1	-27%	-10	10µM*	-20%	nt
O=S(=O)(c1ccc(Cl)cc1)N1CCOCC1	-14%	nt	nt	nt	-8%
CC(=O)/C(C#N)=C1\NC(=O)C(Cc2ccccc2C)S1 (stereo unspecified)	80%	-83*	8%	10%	?
Cc1cc(NCc2ccccn2)n2nc(C)c(-c3ccccc3)c2n1	?	-83*	1.6µM*	-7%	5.6µM*
CCOC(=O)c1[nH]c(C=O)c(C(=O)OCC)c1C	3%	-96*	?	16%	1%
CN(c1ccc(F)cc1)S(=O)(=O)N1CCCC(C(=O)NCc2ccccc2Cl)C1 (stereo unspecified)	-5%	-40	nt	-9%	-12%
Cc1cnc(C(=O)NCc2c(C)ncc3c2CCN(C(=O)/C=C/c2cccs2)C3)cn1	-6%	nt	nt	-8%	-14%
COc1ccc(-c2c(C)oc3ccc(C)cc23)cc1	nt	-40	8%	-8%	nt
CCOC(=O)c1c(C)oc2nc(C)nc(NCC3CCN(Cc4ccc(Cl)cc4)CC3)c12	-13%	-8	nt	-13%	i
CCC(=O)NC(/C=C/c1ccccc1)c1cc([N+](=O)[O-])c2cccnc2c1O (stereo unspecified)	nt	27	0%	nt	nt
CCOc1ccc(NC(=O)c2cc3cc(C)ccc3n2C)cc1	-14%	-27	nt	5%	-7%
CCCCNC(=O)c1ccccc1Cl	nt	-107*	10%	0%	nt
COc1cccc(CN2CCN(C3CCN(c4cccc(C)c4C)CC3)CC2CCO)c1 (stereo unspecified)	nt	-24	11µM*	?	nt
CS(=O)(=O)Nc1ccccc1C(=O)Nc1cccc(Cl)c1	-23%	-67*	-4%	nt	?
O=C(O)c1ccc(-n2ncc(Cl)c(Cl)c2=O)cc1	-14%	nt	nt	?	0%
CCOC(=O)c1c(C)[nH]c(C(=O)COC(=O)c2c(CC)noc2C)c1C	-1%	-6	14µM*	-20%	-2%
CC(=O)OC1CCC23C(=O)OC45CCC(C6=CC(=O)OC6)C4(C)CCC2C5CCC3(O)C1 (stereo unspecified)	1.3µM*	nt	nt	0%	1.8µM*
CCCCn1c(SCC(=O)Nc2cc(C(F)(F)F)cc(C(F)(F)F)c2)nnc1C(CC)N(C)C (stereo unspecified)	?	-88*	?	?	-19%
O=C(NNc1c(Cl)cccc1Cl)c1c(F)cccc1Cl	-7%	-7	6%	-22%	-3%
